Where “and” joins values, the source holds several entries; their conditions need not be identical. Identical values can stand only once. Results filed as inconclusive are left out. More than one record can exist for a structure, and the calls need not agree. Calls of active or inactive are those of the source. Unless noted, the call rests on the fitted dose curve; in most records, active means well fitted curve in the direction sought with a large enough effect in the repeat runs; inconclusive means weak or mixed curves; inactive means no such curve, though single readings can be large; an effect the other way counts as inactive or inconclusive.
Legend:
[1] = qHTS assay for small molecules that induce genotoxicity in human embryonic kidney cells expressing luciferase-tagged ATAD5 (AID 651632); conditions: HEK293T ATAD5-luciferase induction, 16 h; series mostly up to 83.3 µM; further: nearly all actives have a fitted effect of over 15% in size; further: potency means the concentration at half of the fitted maximal effect
Method in brief: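 Concentration-response screen for ATAD5 upregulation in HEK293T luciferase reporter cells; 16 hr treatment at 37C, then luminescence after 30 min with Amplite at room temperature.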

[2] = qHTS assay for small molecules that induce genotoxicity in human embryonic kidney cells expressing luciferase-tagged ATAD5 - cell viability (AID 651634; calls by dose curve; further: nearly all actives have a fitted effect of over 25% in size; further: potency means the concentration at half of the fitted maximal effect); conditions: HEK293T ATAD5-luc cells viability, CellTiter-Fluor, 15.5 h; series mostly up to 83.3 µM
Method in brief: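 15.5 hr compound or vehicle exposure of HEK293T cells expressing luciferase-tagged ATAD5 at 37C; live-cell protease activity is read by fluorescence after 30 min of CellTiter-Fluor.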

[3] = qHTS assay for small molecule disruptors of the mitochondrial membrane potential - cell viability (AID 720634; calls by dose curve; further: nearly all actives have a fitted effect of over 20% in size; further: potency means the concentration at half of the fitted maximal effect); conditions: HepG2 viability, ATP luminescence (CellTiter-Glo), 1 h; series mostly up to 83.2 µM
Method in brief: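 In this qHTS format, HepG2 cells plated overnight were pinned with compound, incubated 1 hr, and assayed for ATP luminescence with CellTiter-Glo after m-MPI dye addition.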

[4] = qHTS assay for small molecule disruptors of the mitochondrial membrane potential (AID 720635); conditions: HepG2 mitochondrial membrane potential, Mito-MPS dye ratio; series mostly up to 83.2 µM; further: potency means the concentration at half of the fitted maximal effect
Method in brief: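 HepG2 cells exposed to compound 1 hr at 37C, then Mito-MPS dye 30 min. Ratio read of aggregate (540/590 nm) versus monomer (490/535 nm) fluorescence.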

[5] = qHTS assay to test for compound auto fluorescence at 590 nm (red) in HepG2 cells (AID 720674); conditions: HepG2 autofluorescence, red 540/590 nm, 1 h; series mostly up to 91.3 µM; further: potency means the concentration at half of the fitted maximal effect
Method in brief: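 HepG2 cells, 2,000 per well in MEM with 10% FBS, attached overnight at 37 C, then got 23 nL compound or DMSO. After 1 hr at 37 C, 5% CO2, red fluorescence was read at 540/590 nm against Rose Bengal sodium as reference.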

[6] = qHTS assay to test for compound auto fluorescence at 535 nm (green) in HepG2 cells (AID 720675); conditions: green autofluorescence 485/535 nm, 1 h; series mostly up to 91.3 µM; further: potency means the concentration at half of the fitted maximal effect
[7] = qHTS assay to test for compound auto fluorescence at 460 nm (blue) in HEK293 cells (AID 720678); conditions: blue autofluorescence 405/460 nm; series mostly up to 91.3 µM
Method in brief: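 HEK293, 2,000 cells/well, 10% dialyzed FBS; attach 4-5 hr 37C; pin compound or DMSO; o/n 37C/5% CO2; fluorescence 405/460 nm; triamterene-equivalent units.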

[8] = qHTS assay to test for compound auto fluorescence at 590 nm (red) in HEK293 cells (AID 720679); conditions: red autofluorescence 540/590 nm; series mostly up to 91.3 µM
Method in brief: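 Intensity at 540nm excitation and 590nm emission is reported as Rose Bengal sodium-equivalent autofluorescence. Measurements followed overnight exposure (37C, 5% CO2) of HEK293 cells, 2,000 per well, to 23 nL compound.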

[9] = qHTS assay for small molecule agonists of the p53 signaling pathway - cell viability (AID 651633; calls by dose curve; further: nearly all actives have a fitted effect of over 30% in size; further: potency means the concentration at half of the fitted maximal effect); conditions: p53RE-bla HCT-116 viability, ATP luminescence, 16 h; series mostly up to 83.3 µM
Method in brief: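 p53RE-bla cells were treated with compound for 16 hours at 37 C. Cytotoxicity was then measured as CellTiter-Glo luminescence after 30 min at room temperature.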

[10] = qHTS assay for small molecule agonists of the p53 signaling pathway (AID 651631; calls by dose curve; further: nearly all actives have a fitted effect of over 15% in size); conditions: HCT-116 p53RE-bla reporter, beta-lactamase FRET ratio, 16 h; series mostly up to 73.3 µM
Method in brief: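 We treat p53RE-bla HCT-116 cells with compounds for 16 h at 37 °C, add LiveBLAzer B/G FRET substrate for 2 h at room temperature, and measure fluorescence intensity.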

Measured: Potency

CCO[Si](CCCNC(N)=O)(OCC)OCC
not listed: [9] | [10]
inactive: all other assays above

Cc1ccc(C(C)(C)C)c(O)c1
active: [4] 26.4 µM and 17.2 µM
not listed: [8] | [10]
inactive: all other assays above

COc1cc([C@H]2Oc3cc([C@H]4Oc5cc(O)cc(O)c5C(=O)[C@@H]4O)ccc3O[C@@H]2CO)ccc1O
active: [4] 29.8 µM and 21.6 µM
not listed: [3] | [8] | [10]
inactive: all other assays above

Cc1ccc(C(C)(C)C)cc1
not listed: [9] | [10]
inactive: all other assays above

O=C(O)CCCC(=O)O
not listed: [7] | [10]
inactive: all other assays above

NCCN
inactive: [10] | [3] | [5] | [6] | [7] | [8]

O=Cc1ccccc1C=O
inactive and 61.1 µM (active): [3]
active: [1] 11.9 µM | [9] 11.9 µM and 12.2 µM | [2] 21.1 µM | [4] 21.1 µM and 30.6 µM
inactive: [5] | [6] | [7] | [8]

C=CCNCC=C
not listed: [3] | [4] | [10]
inactive: all other assays above

[Na+]
not listed: [8] | [9] | [10]
inactive: all other assays above

CC(=O)[C@H]1CC[C@H]2[C@@H]3CC=C4C[C@@H](O)CC[C@]4(C)[C@H]3CC[C@]12C
inactive: [1] | [9] | [2] | [3] | [5] | [6]

COC(=O)c1ccc(C)cc1
not listed: [7] | [8] | [10]
inactive: all other assays above

Cc1ccc(N)c([N+](=O)[O-])c1
active: [4] 54.5 µM
not listed: [9] | [10]
inactive: all other assays above

CC1=CC(C)(C)Nc2ccccc21
inactive and 59.5 µM (active): [4]
not listed: [10]
inactive: all other assays above

CC(=O)[C@@]1(O)CC[C@H]2[C@@H]3C[C@H](C)C4=CC(=O)C=C[C@]4(C)[C@@]3(F)[C@@H](O)C[C@@]21C
not listed: [4] | [10]
inactive: all other assays above

ClC/C=C/CCl
inactive: [1] | [2] | [3] | [4] | [5] | [6]

Oc1ccc(C(c2ccc(O)cc2)C(Cl)(Cl)Cl)cc1
active: [9] 68.3 µM | [4] 6.09 µM and 6.86 µM
not listed: [7] | [10]
inactive: all other assays above

Nc1ccc2c(O)cc(S(=O)(=O)O)cc2c1
not listed: [4] | [10]
inactive: all other assays above

COC(=O)CC(=O)OC
not listed: [10]
inactive: all other assays above

COCCOCCOCCO
not listed: [3] | [4] | [10]
inactive: all other assays above

CCCN1C=CN(C)C1
not listed: [8] | [9] | [10]
inactive: all other assays above

OC[C@H]1O[C@@H]2O[C@H]3[C@H](O)[C@@H](O)[C@@H](O[C@H]4[C@H](O)[C@@H](O)[C@@H](O[C@H]5[C@H](O)[C@@H](O)[C@@H](O[C@H]6[C@H](O)[C@@H](O)[C@@H](O[C@H]7[C@H](O)[C@@H](O)[C@@H](O[C@H]1[C@H](O)[C@H]2O)O[C@@H]7CO)O[C@@H]6CO)O[C@@H]5CO)O[C@@H]4CO)O[C@@H]3CO
not listed: [7] | [10]
inactive: all other assays above

CC(=O)OC(C)C
not listed: [1] | [7] | [9]
inactive: all other assays above

NC[C@H](O)c1ccc(O)c(O)c1
inactive: [1] | [2] | [3] | [4] | [5] | [6]

C=CC(=O)OCCCC
not listed: [8] | [10]
inactive: all other assays above

CNC[C@H](O)c1ccc(O)c(O)c1
not listed: [10]
inactive: all other assays above

C[N+](C)(C)CCO
not listed: [10]
inactive: all other assays above

CC1(C)NC(=O)N(c2ccc([N+](=O)[O-])c(C(F)(F)F)c2)C1=O
not listed: [4] | [8] | [10]
inactive: all other assays above

O=C1CCc2ccccc2O1
not listed: [7] | [8] | [10]
inactive: all other assays above

CCCCCCCCCCCCO
not listed: [8] | [9] | [10]
inactive: all other assays above

C/C=C/C(=O)N(CC)c1ccccc1C
inactive: [2] | [3] | [4] | [5] | [6]

O=C1OC2(c3ccccc31)c1cc(I)c(O)c(I)c1Oc1c2cc(I)c(O)c1I
inactive: [1] | [3] | [7]
active: [5] 11.2 µM and 20 µM and 17.8 µM | [6] 14.1 µM and 10 µM and 17.8 µM

CC/C(=C(/CC)c1ccc(O)cc1)c1ccc(O)cc1
active: [9] 60.6 µM | [4] 7.5 µM and 6.06 µM and 10.9 µM
not listed: [1] | [10]
inactive: all other assays above

COc1ccc(C(=O)c2ccccc2O)c(O)c1
active: [4] 8.04 µM and 8.61 µM
inactive: [9] | [2] | [3] | [5] | [6]

c1ccc2c(c1)[nH]c1ccccc12
active: [4] 19 µM and 21.7 µM
not listed: [3] | [9] | [10]
inactive: all other assays above

Nc1ccc(N)c(Cl)c1
active: [4] 3.85 µM and 27.3 µM
not listed: [7] | [9] | [10]
inactive: all other assays above

CCCCCCOCCOCCO
not listed: [1] | [9] | [10]
inactive: all other assays above

CCC/C=C/C=O
inactive: [2] | [3] | [5] | [6] | [7]

C=CC(C)(O)CCC=C(C)C (stereo not drawn)
not listed: [1] | [7] | [10]
inactive: all other assays above

O=[Se](O)O
8.64 µM (active) and inactive: [4]
active: [2] 0.687 µM
not listed: [1] | [10]
inactive: all other assays above

COc1ccc2nc(N)sc2c1
not listed: [7] | [9] | [10]
inactive: all other assays above

C=C[C@H]1CN2CC[C@H]1C[C@@H]2[C@@H](O)c1ccnc2ccc(OC)cc12
inactive: [2] | [3] | [5] | [6] | [7] | [8]

O=C(O)c1cc(=O)[nH]c(=O)[nH]1
not listed: [1] | [10]
inactive: all other assays above

CCC(=O)O[C@H]1[C@H](O[C@@H]2[C@@H](C)[C@H](O[C@H]3C[C@@](C)(OC)[C@@H](O)[C@H](C)O3)[C@@H](C)C(=O)O[C@H](CC)[C@@](C)(O)[C@H](O)[C@@H](C)C(=O)[C@H](C)C[C@@]2(C)O)O[C@H](C)C[C@@H]1N(C)C
inactive: [1] | [2] | [3] | [5] | [6]

CCCOCCO
not listed: [1] | [8] | [10]
inactive: all other assays above

CC[C@]12CCCN3CCc4c(n(c5ccccc45)[C@@](O)(C(=O)OC)C1)[C@@H]32
inactive: [9] | [2] | [3] | [5] | [6]

CCCCCC=O
inactive: [9] | [2] | [3] | [5] | [6]

O=C(O)COCCN1CCN(C(c2ccccc2)c2ccc(Cl)cc2)CC1 (stereo not drawn)
inactive: [1] | [2] | [3] | [5] | [6] | [8]

CCOC(=O)C(C)Oc1ccc(Oc2cnc3cc(Cl)ccc3n2)cc1 (stereo not drawn)
inactive: [2] | [3] | [5] | [6] | [8]

CC/C=C\C/C=C\C/C=C\CCCCCCCC(=O)O
inactive: [2] | [3] | [5] | [6] | [7]

COc1ccc(-c2coc3cc(O)cc(O)c3c2=O)cc1
inactive: [2] | [5] | [6] | [8]
active: [3] 4.9 µM and 13.7 µM | [4] 3.09 µM and 6.86 µM

C=CN1CCCC1=O
not listed: [4] | [9] | [10]
inactive: all other assays above

Nc1ccc2c(c1)C(=O)c1ccccc1C2=O
active: [4] 268 nM and 386 nM
not listed: [1] | [9] | [10]
inactive: all other assays above

Cc1cccc(Nc2ccccc2C(=O)O)c1C
not listed: [1] | [4] | [10]
inactive: all other assays above

OCCNCCO
19.3 µM (active) and inactive: [9]
not listed: [1] | [7] | [10]
inactive: all other assays above

C=C[Si](OCCOC)(OCCOC)OCCOC
inactive: [2] | [3] | [5] | [6] | [7] | [8]

CN(Cc1cnc2nc(N)nc(N)c2n1)c1ccc(C(=O)N[C@@H](CCC(=O)O)C(=O)O)cc1
inactive: [2] | [3] | [5] | [6]
active: [9] 168 nM and 48.6 nM

C1COCCN1
not listed: [1] | [7] | [10]
inactive: all other assays above

Cc1ccc([N+](=O)[O-])c(C)c1
not listed: [1] | [10]
inactive: all other assays above

— PubChem BioAssay (Tox21)
